Results published in ChEMBL document CHEMBL3433997, “St. Jude Leishmania screening dataset” (2016).

Legend:
Format in all cases: functional
[1] = target: Solute carrier family 2, facilitated glucose transporter member 1 (Homo sapiens) (UniProt P11166); assay: ST_JUDE_LEISH: Cytotoxicity at 2uM final concentration against transgenic Leishmania Mexicana promastigotes LmGLUT1 that are glucose transport deficient and complemented with the human glucose transporter GLUT1. Activity is measured by DNA content using SYBR green in vitro
Chain of Solute carrier family 2, facilitated glucose transporter member 1 (Homo sapiens) (P11166 whole entry): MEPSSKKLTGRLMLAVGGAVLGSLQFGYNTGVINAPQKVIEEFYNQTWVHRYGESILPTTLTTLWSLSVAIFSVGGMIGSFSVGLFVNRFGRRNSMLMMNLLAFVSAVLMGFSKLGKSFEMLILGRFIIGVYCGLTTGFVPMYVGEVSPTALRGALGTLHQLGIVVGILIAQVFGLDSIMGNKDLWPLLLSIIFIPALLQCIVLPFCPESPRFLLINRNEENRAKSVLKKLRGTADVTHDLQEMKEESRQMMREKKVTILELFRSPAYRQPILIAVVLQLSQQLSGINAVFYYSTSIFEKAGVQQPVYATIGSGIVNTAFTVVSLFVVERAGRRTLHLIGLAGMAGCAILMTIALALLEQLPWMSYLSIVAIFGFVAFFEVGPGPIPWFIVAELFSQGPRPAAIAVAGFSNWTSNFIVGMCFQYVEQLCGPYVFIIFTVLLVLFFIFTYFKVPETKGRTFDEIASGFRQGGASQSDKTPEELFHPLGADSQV

[2] = target: Hexose transporter 1 (Plasmodium falciparum) (UniProt O97467); assay: ST_JUDE_LEISH: Cytotoxicity at 2uM final concentration against transgenic Leishmania Mexicana promastigotes LmPfHT that are glucose transport deficient and complemented with the Plasmodium falciparum hexose transporter. Activity is measured by DNA content using SYBR green in vitro
[3] = target: Glucose transporter (Leishmania mexicana) (UniProt O61059); assay: ST_JUDE_LEISH: Cytotoxicity at 2uM final concentration against transgenic Leishmania Mexicana promastigotes LmGT2 that are glucose transport deficient and complemented with the L. Mexicana glucose transporter 2. Activity is measured by DNA content using SYBR green in vitro

O=C(N[C@H]1CCCC[C@H]1C(=O)O)c1ccccc1
inhibition [1]: 0.5%
inhibition [2]: 1.61%
inhibition [3]: 0.81%

COc1cc(C(=O)NC2CCN(Cc3ccccc3)CC2)ccc1-c1cc2cc(Cl)c(Cl)cc2[nH]1
inhibition [1]: 3.35%
inhibition [2]: 4.32%
inhibition [3]: 2%

CC(C)C(=O)NC(c1ccc(Cl)cc1)c1ccc2cccnc2c1O (stereo unspecified)
inhibition [1]: 3.14%
inhibition [2]: 5.18%
inhibition [3]: 2.63%

Cc1nn(CC(C)C)c2sc(C(=O)N3CCN(S(=O)(=O)c4ccc(C#N)cc4)CC3)cc12
inhibition [1]: 10.3%
inhibition [2]: 8.28%
inhibition [3]: 5.07%

Clc1ccc(/N=C(/NCCCCCCCN/C(=N\c2ccc(Cl)cc2)Nc2ccc(Cl)cc2)Nc2ccc(Cl)cc2)cc1
inhibition [1]: 0.4%
inhibition [2]: 1.89%
inhibition [3]: -1.85%

CC(C)(C)c1cc(CN2CCN(Cc3ccccc3)CC2)cc(C(C)(C)C)c1O
inhibition [1]: 1.34%
inhibition [2]: 2.9%
inhibition [3]: 2.7%

CCOc1ccc(/C=C/C(=O)Nc2cccc3c2CCN(C)C3)cc1
inhibition [1]: 8.24%
inhibition [2]: 7.2%
inhibition [3]: 6.27%

COc1cc(CCNC(=N)/C=C/c2ccc(Cl)cc2)ccc1Cl
inhibition [1]: 2.51%
inhibition [2]: 2.01%
inhibition [3]: -0.39%

CCC(C)c1ccc(NC(=O)c2ccc(S(=O)(=O)Nc3ccc(OC)c(N4CCN(CC5CC5)CC4)c3)cc2)cc1 (stereo unspecified)
inhibition [1]: 1.59%
inhibition [2]: -0.83%
inhibition [3]: -1.88%

COCCNCc1ncsc1-c1ccc2c(Nc3cc(O)c(Cl)cc3F)ccnc2c1
inhibition [1]: 3.19%
inhibition [2]: 3.29%
inhibition [3]: 1.41%

N=C(N)c1cc(Br)cc(NC(=O)Nc2cc(Br)cc(C(=N)N)c2)c1
inhibition [1]: 2.46%
inhibition [2]: 2.44%
inhibition [3]: 3.14%

COc1ccc(NC(=O)Nc2ccc(-c3ccccc3)cc2)cc1Cn1nc(Cl)c(N2CCCNCC2)cc1=O
inhibition [1]: 0.73%
inhibition [2]: 0.83%
inhibition [3]: 0.02%

C=C[C@H]1CN(CCCCCCC)CC[C@H]1C[C@@H](Cc1ccnc2ccc(OC)cc12)OC(=O)[C@](OC)(c1ccccc1)C(F)(F)F
inhibition [1]: 0.1%
inhibition [2]: -0.32%
inhibition [3]: -3.72%

CC(Sc1nnc(-c2ccccc2Br)[nH]1)C(=O)Nc1ccc(F)cc1 (stereo unspecified)
inhibition [1]: 10.4%
inhibition [2]: 9.07%
inhibition [3]: 6.58%

O=C(NC1CCN(CCCc2ccccc2)CC1)c1ccc(-c2cccc(C(F)(F)F)c2)s1
inhibition [1]: 1.95%
inhibition [2]: 1.23%
inhibition [3]: 3.77%

CS(=O)(=O)CCNCc1cccc(-c2cc3c(Nc4ccc(OCc5ccccc5)cc4)ncnc3cn2)c1
inhibition [1]: 13.7%
inhibition [2]: 10.7%
inhibition [3]: 6.71%

CCCCN1CCN(Cc2cccc(NC(=O)c3ccc(Cl)c(Cl)c3)c2)CC1
inhibition [1]: 13.4%
inhibition [2]: 10.1%
inhibition [3]: 10.5%

CCCCOC(=O)c1ccc(NC(=O)Nc2ccc(Cn3ncc(N4CCCNCC4)c(Cl)c3=O)cc2)cc1
inhibition [1]: 9.01%
inhibition [2]: 10.1%
inhibition [3]: 7.4%

O=C(Nc1cccc(CN2CCCN(CC3CCCCC3)CC2)c1)c1ccc(Cl)c(Cl)c1
inhibition [1]: 12.1%
inhibition [2]: 12.2%
inhibition [3]: 10.5%

c1ccc(CN2CCC(NCc3ccccc3-c3ccc(CNC4CCCC4)cc3)CC2)cc1
inhibition [1]: 4.61%
inhibition [2]: 3.06%
inhibition [3]: 6.38%

Cc1c(S(=O)(=O)Nc2ccc3ccn(CCN(C)C)c3c2)sc2ccc(Cl)cc12
inhibition [1]: -0.44%
inhibition [2]: -0.46%
inhibition [3]: 1.18%

CC1(C)C2C=C(CN3CCC(NC(=O)Nc4ccc(Cl)c(Cl)c4)CC3)C1CC2 (stereo unspecified)
inhibition [1]: 8.89%
inhibition [2]: 7.57%
inhibition [3]: 7.92%

COc1cccc(C2CCCN(CCCCNC(=O)c3ccc(NC(=O)c4ccc(Cl)cc4)cc3)C2)c1 (stereo unspecified)
inhibition [1]: 2.97%
inhibition [2]: 4.25%
inhibition [3]: 3.02%

Cc1cnc(C(=O)Nc2ccc3c(c2)CCCN(Cc2c[nH]c4cnccc24)C3)cn1
inhibition [1]: 11.1%
inhibition [2]: 11.4%
inhibition [3]: 9.32%

O=C(NCCc1ccccc1F)c1ccc(N2CCN(c3ccncc3)CC2)cn1
inhibition [1]: 10.3%
inhibition [2]: 9.09%
inhibition [3]: 8.65%

O=S(=O)(Nc1ccc2nccc(N3CCNCC3)c2c1)c1ccc(-c2ccccc2)cc1
inhibition [1]: 0.86%
inhibition [2]: 1.12%
inhibition [3]: 0.59%

O=S(=O)(c1ccc(NC(S)=NN=Cc2ccccn2)cc1)N1CCCCC1
inhibition [1]: 3.4%
inhibition [2]: 6.75%
inhibition [3]: 5.11%

COc1cc(C2=NN(S(=O)(=O)c3c(C)cc(C)cc3C)CCCC2)ccc1Cl
inhibition [1]: 4.03%
inhibition [2]: 3.46%
inhibition [3]: 3.33%

Clc1ccc2c(N3CCCNCC3)ccnc2c1
inhibition [1]: 1.53%
inhibition [2]: 1.07%
inhibition [3]: 4.48%

Cc1cc([N+](=O)[O-])ccc1NC(=O)Nc1cccc(C(F)(F)F)c1
inhibition [1]: 5.58%
inhibition [2]: 3.9%
inhibition [3]: 4.81%

COc1cc(N(Cc2ccccc2C)S(=O)(=O)Cc2ccccc2[N+](=O)[O-])c(OC)cc1Cl
inhibition [1]: 3.26%
inhibition [2]: 2.73%
inhibition [3]: 3.39%

COc1ccc2nccc(N3CCC(CCNCc4ccc5c(n4)NC(=O)CO5)CC3)c2n1
inhibition [1]: 0.66%
inhibition [2]: 0.67%
inhibition [3]: 1.8%

Cc1cccc2nc(-c3ccc(-c4ccc(CNCCN5CCNCC5)cc4)s3)[nH]c12
inhibition [1]: 2.77%
inhibition [2]: 3.12%
inhibition [3]: 3.22%

CC(C)CCN(Cc1cncn1Cc1ccccc1F)C(=O)c1cncc(-c2ccccc2)c1
inhibition [1]: 2.26%
inhibition [2]: 5.35%
inhibition [3]: 3.59%

Cc1cc(NC(=O)CCN2CCN(c3cccc(Cl)c3Cl)CC2)ccc1N1CCN(C(C)C)CC1
inhibition [1]: -0.22%
inhibition [2]: -0.39%
inhibition [3]: -2.11%

Cc1cccc2nc(-c3ccc(-c4cccc(CNCc5cnn(-c6ccccc6)n5)c4)s3)[nH]c12
inhibition [1]: 3.52%
inhibition [2]: 2.05%
inhibition [3]: 1.93%

FC(F)(F)c1ccc2[nH]c(-c3ccc(-c4ccc(CNCCN5CCNCC5)cc4)cc3)nc2c1
inhibition [1]: -1.44%
inhibition [2]: 0.13%
inhibition [3]: -1.25%

CCOCCCNc1nc2cc(OC)c(OC)cc2c2nc(-c3ccccc3)nn12
inhibition [1]: 1.59%
inhibition [2]: 2.14%
inhibition [3]: -2.64%

N=C(N)CCN(Cc1ccccc1)c1ccc(Cl)cc1
inhibition [1]: -1.51%
inhibition [2]: -1.28%
inhibition [3]: -1.35%

CCOc1ccc(C(C)NC(=O)c2ccc(OC)c(Br)c2)cc1OCC (stereo unspecified)
inhibition [1]: 1.14%
inhibition [2]: -0.71%
inhibition [3]: -0.9%

COc1ccc(C23Oc4cc(OC)cc(OC)c4C2(O)C2(CC3c3ccccc3)SCCCS2)cc1 (stereo unspecified)
inhibition [1]: 0.76%
inhibition [2]: -0.16%
inhibition [3]: 1.15%

O=C(/C=C/c1ccc(Cl)c(Cl)c1)NCCCCCN1CCC(NC(=O)Nc2ccc(C(F)(F)F)cc2)CC1
inhibition [1]: 8.19%
inhibition [2]: 8.67%
inhibition [3]: 8.81%

CC(=O)N(Cc1nc(-c2cc(Cl)c(Cl)s2)cs1)c1c(C)cccc1C
inhibition [1]: 4.94%
inhibition [2]: 4.38%
inhibition [3]: 5.58%

CCCCCCCN1CCC(CC(=O)Nc2ccnc3ccc(OC)cc23)C(CC)C1 (stereo unspecified)
inhibition [1]: -2.12%
inhibition [2]: -1.03%
inhibition [3]: -0.31%

Cc1ccc(S(=O)(=O)N(CCCNCc2cccc(O)c2)c2ccccc2)cc1
inhibition [1]: 9.85%
inhibition [2]: 6.1%
inhibition [3]: 7.86%

CN1CCN(Cc2cccc(-c3ccc4c(Nc5cc(O)c(Cl)cc5F)ccnc4c3)c2)CC1
inhibition [1]: 2.16%
inhibition [2]: 6.74%
inhibition [3]: 13%

Cc1cc(NC2CCCC2)nc(Nc2ccccc2)n1
inhibition [1]: 16.4%
inhibition [2]: 9.56%
inhibition [3]: 6.13%

Cc1cccc2nc(-c3cccc(-c4cccc(NC(=O)Nc5ccc(Cl)cc5)c4)c3)[nH]c12
inhibition [1]: -3.06%
inhibition [2]: -0.68%
inhibition [3]: -1.91%

COc1ccc(/C=C/C(=O)Nc2ccc(-c3ccncc3)cc2)cc1CCCN(C)C
inhibition [1]: 6.87%
inhibition [2]: 5.55%
inhibition [3]: 6.94%

O=C(Nc1cccc(CN2CCCN(Cc3ccc4c(c3)OCO4)CC2)c1)c1cc2ccccc2s1
inhibition [1]: -0.41%
inhibition [2]: -0.3%
inhibition [3]: -3.63%

CN(C)CCNc1cc(-c2cccnc2)nc(-c2ccncc2)n1
inhibition [1]: -1.31%
inhibition [2]: -1.16%
inhibition [3]: -1.09%

Cc1noc(-c2ccccc2)c1NC(=O)N1CCN(CCCCCCNC(=O)/C=C/c2ccc(Cl)c(Cl)c2)CC1
inhibition [1]: -2.35%
inhibition [2]: 0.35%
inhibition [3]: -1.3%

Cc1cc(Nc2cccc(C(F)(F)F)c2)nc2ccc(NC(=O)c3ccc(=O)[nH]c3)cc12
inhibition [1]: -0.79%
inhibition [2]: -0.69%
inhibition [3]: -0.59%

Cc1[nH]c(C)c(-c2ccc(-c3ccc(OCC(F)(F)F)cc3)nc2)c(=O)c1Cl
inhibition [1]: 5.76%
inhibition [2]: 4.89%
inhibition [3]: 6.06%

CN(Cc1ccccc1)C1CCN(c2cc(NC(=O)c3cccc(F)c3)ccn2)CC1
inhibition [1]: 6.87%
inhibition [2]: 8.73%
inhibition [3]: 6.54%

Cn1cncc1CCCN(Cc1ccc(-c2ccc(C(F)(F)F)cc2)cc1)C(=O)Cn1c(CCc2cccc(F)c2F)cc(=O)c2cccnc21
inhibition [1]: 2.28%
inhibition [2]: 2.54%
inhibition [3]: 1.5%

Cc1ccc(N2C(N)=NC(N)=NC2(C)C)cc1Cl
inhibition [1]: 11.4%
inhibition [2]: 8.8%
inhibition [3]: 8.05%

Cc1cccc2nc(-c3ccc(-c4ccc(CNCc5ccccc5)cc4)s3)[nH]c12
inhibition [1]: 8.05%
inhibition [2]: 4.44%
inhibition [3]: 3.06%

CC(C)C[C@@H](/C=N/N1CCNC1=O)NC(=O)[C@H](CC(C)C)NC(=O)c1ccc(OCCN2CCOCC2)cc1
inhibition [1]: 0.84%
inhibition [2]: 6.5%
inhibition [3]: 0.69%

Cc1cccc(-c2nn(-c3ccccc3)c3[nH]c(=O)c(CN4CCSCC4)cc23)c1
inhibition [1]: -2.69%
inhibition [2]: -2.03%
inhibition [3]: 1.18%

CN(C)CCNc1ncnc2c1[nH]c1ccc(Cl)cc12
inhibition [1]: 3.7%
inhibition [2]: 3.91%
inhibition [3]: 2.92%

Cc1nc(N/C(N)=N/C(=O)NC2CCCCC2)nc2ccccc12
inhibition [1]: 7.72%
inhibition [2]: 5.72%
inhibition [3]: 6.66%

CCN(CCNC(=O)Cn1c(C)cc2cc([N+](=O)[O-])ccc21)c1cccc(C)c1
inhibition [1]: 6.46%
inhibition [2]: 6.77%
inhibition [3]: 6.91%

Cc1cccc2nc(-c3ccc(-c4ccc(NC(=O)C(=O)c5cccn5C)cc4)cc3)[nH]c12
inhibition [1]: 5.06%
inhibition [2]: 1.84%
inhibition [3]: 0.5%

c1ccc(CNCc2cccc(-c3ccc(-c4nc5ccccc5[nH]4)s3)c2)cc1
inhibition [1]: 4.03%
inhibition [2]: 3.45%
inhibition [3]: 3.41%

O=C(CC1SC(N2N=C(c3cccs3)CC2c2ccccc2)=NC1=O)Nc1ccccc1F (stereo unspecified)
inhibition [1]: 14.2%
inhibition [2]: 11.5%
inhibition [3]: 3.51%

Cc1cc(N2CCN(CC3CCCCC3)CC2)nc(Nc2ccc(Br)cc2)n1
inhibition [1]: 1.47%
inhibition [2]: 3.17%
inhibition [3]: 0.54%

CCc1cc(OC)c(C(=O)NC2CCN(C[C@H](O)c3ccnc4ccc(OC)cc34)CC2)cc1Br
inhibition [1]: 1.58%
inhibition [2]: -0.43%
inhibition [3]: -0.3%

CCCC(C)Nc1nc(C)cc(N[C@@H](Cc2ccccc2)C(=O)NCCc2ccccc2)n1 (stereo partly specified)
inhibition [1]: 2.61%
inhibition [2]: 3.38%
inhibition [3]: -0.17%

COc1ccc(CNc2ccc3nc(N)nc(N)c3c2)cc1
inhibition [1]: -2.31%
inhibition [2]: 1.62%
inhibition [3]: -1.87%

CCCOc1ccc(C(F)(F)F)cc1NC(=O)c1nc2nc(C)cc(C)n2n1
inhibition [1]: 6.01%
inhibition [2]: 5.05%
inhibition [3]: 1.31%

NC(=O)c1ccc(NCC(=O)Nc2cccc(-c3cccc(-c4nc5ccccc5[nH]4)c3)c2)cc1
inhibition [1]: 2.82%
inhibition [2]: 4.21%
inhibition [3]: 0.95%
